In the library only some 2.4% were active in any assay of this set; here they are far more common.
FPRL1 binder – binds the human formylpeptide receptor-like-1 FPRL1; P25090; FPRL1-expressing cells, fluorescent ligand binding inhibition, flow cytometry; inhibition, % (no concentration beside the values); hit rate 0.3% among 24,000;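 also: 0% = buffer alone and 100% = receptor blocker peptide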
VLA-4 antagonist – inhibitors of LDV-FITC ligand binding to Mn2+-activated human VLA-4 integrin | Jurkat cells, LDV-FITC binding with Mn2+, flow cytometry; 100% = Mn2+-driven binding gain fully reversed | inhibition, % at 10 µM (by protocol) | hit rate 0.2% among 24,000;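 active = inhibition above 50%; inconclusive = compound itself fluorescent, judged against control cell fluorescence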;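 also: 0% = Mn2+ stimulated cells lacking compound and 100% = ligand binding without Mn2+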
Target sequence (P13612 whole entry, looked up): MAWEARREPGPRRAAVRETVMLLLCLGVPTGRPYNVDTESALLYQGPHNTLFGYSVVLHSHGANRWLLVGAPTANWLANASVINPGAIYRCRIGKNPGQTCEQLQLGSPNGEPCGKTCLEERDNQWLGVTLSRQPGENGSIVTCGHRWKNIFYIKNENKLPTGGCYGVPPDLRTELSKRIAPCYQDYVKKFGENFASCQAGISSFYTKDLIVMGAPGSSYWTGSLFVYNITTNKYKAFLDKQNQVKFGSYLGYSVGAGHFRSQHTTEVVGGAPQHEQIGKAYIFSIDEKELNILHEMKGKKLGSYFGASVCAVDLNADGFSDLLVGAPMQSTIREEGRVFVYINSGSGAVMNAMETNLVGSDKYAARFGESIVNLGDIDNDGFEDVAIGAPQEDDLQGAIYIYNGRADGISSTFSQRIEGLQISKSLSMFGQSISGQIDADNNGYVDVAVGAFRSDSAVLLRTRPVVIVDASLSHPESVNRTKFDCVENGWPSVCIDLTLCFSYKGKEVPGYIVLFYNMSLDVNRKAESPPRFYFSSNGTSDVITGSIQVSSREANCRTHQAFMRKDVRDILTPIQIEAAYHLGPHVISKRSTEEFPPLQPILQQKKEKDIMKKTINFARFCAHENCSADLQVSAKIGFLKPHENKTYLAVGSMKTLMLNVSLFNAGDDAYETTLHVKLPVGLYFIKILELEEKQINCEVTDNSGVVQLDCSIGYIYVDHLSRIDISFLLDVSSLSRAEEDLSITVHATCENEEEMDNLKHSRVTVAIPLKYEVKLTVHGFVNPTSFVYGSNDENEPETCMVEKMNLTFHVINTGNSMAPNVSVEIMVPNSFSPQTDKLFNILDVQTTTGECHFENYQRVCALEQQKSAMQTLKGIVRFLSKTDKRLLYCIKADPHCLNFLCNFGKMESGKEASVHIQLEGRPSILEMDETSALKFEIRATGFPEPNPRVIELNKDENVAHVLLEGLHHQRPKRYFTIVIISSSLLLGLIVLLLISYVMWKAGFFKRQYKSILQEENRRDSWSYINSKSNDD
VLA-4 agonist – allosterically activates the human VLA-4 integrin. P13612. Jurkat cells, LDV-FITC binding, flow cytometry. activation, % at 10 µM (by protocol). 24,000 tested, under 10 active. AID 528;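 active = fluorescent ligand binding to cells raised by more than 40% of the manganese-induced maximum; inconclusive = compound's own fluorescence above 85% of the ligand control signal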;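 also: 0% = ligand binding without compound and 100% = manganese-stimulated maximal binding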
FPR ligand – ligands of human FPR, also counter-screen for FPRL1 ligands | P21462 | FPR-expressing cells, fluorescent ligand binding, flow cytometry | inhibition, % (concentration not given with the values) | hit rate 0.74% among 24,000 | AID 440;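 also: 0% = buffer wells and 100% = receptor blocker peptide wells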
Autofluor Jurkat – counter-screen for VLA-4 integrin: compound autofluorescence in Jurkat cells | AID 576 | fluorescence ratio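 (tested at 10 µM compound in the well)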 | flow cytometry; stronger effect = higher value; 1 = vehicle-only cell background | hit rate 0.61% among 24,000;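 active = fluorescence ratio above 2.44, which is 1 plus 3 SD of all ratios; inconclusive = signal too bright to measure linearly, ratio around 10 or more; inactive = fluorescence ratio below 2.44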;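 also: green fluorescence of cells measured with 488 nm excitation and 530 nm emission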
LNCaP diff act – promotes differentiation of LNCaP prostate cells; hit rate 0.56% among 24,000; flow cytometry side scatter, 4 d; AID 795; side scatter shift, % at 10 µM;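 active = side scatter shift above 30%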;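 also: androgen-responsive LNCaP prostate cancer cells in charcoal-stripped serum medium; percent of cells past a gate set so DMSO wells show 10% shift; higher shift means more granular cells and more differentiation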
Active calls of the source: *; ? = inconclusive; . = no result given. Rule as the data show it, unless noted: active = inhibition above about 30%; inconclusive = no clear call, values can overlap the other calls; inactive = below that.

SMILES	FPRL1 binder	VLA-4 antagonist	VLA-4 agonist	FPR ligand	Autofluor Jurkat	LNCaP diff act
CCOC(=O)CSc1nnc(CNC(=O)c2ccc(OC)c(OC)c2)n1C	1	-12	-3	0	1	12
Cc1cc(NC(=O)Nc2cc(C)nn2-c2ccccc2)n(-c2ccccc2)n1	-1	4	-8	10	1.1	2
CCC(CC)C(=O)Nc1c2cnn(-c3ccccc3)c2nc(=O)n1-c1ccccc1	4	53*	-17	83*	1.1	5
COCCOC(=O)C1=C(C)N=C2SCCC(=O)N2C1c1cc(Br)ccc1OC (stereo unspecified)	-5	-10	-1	0	1.1	8
CCOc1cccc(C(=O)N(Cc2ccc(F)cc2)C2CCS(=O)(=O)C2)c1 (stereo unspecified)	0	-8	-7	3	1.1	6
COc1ccc(-c2cc(C(F)(F)F)nc(N3CCN(Cc4ccccc4)CC3)n2)cc1OC	75*	-3	-4	8	1.1	4
Cc1c(C(=O)NCc2ccc3c(c2)OCO3)oc2ccc(S(=O)(=O)N3CCC(C)CC3)cc12	11	19	0	-2	1.1	5
Cc1ccc2c(c1)c1c(n2CC(O)CNC(CO)(CO)CO)CCCC1 (stereo unspecified)	0	-24	6	-4	0.77	30*
COC(=O)c1ccccc1NC(=O)c1cc(-c2ccc(OC)c(OC)c2)on1	3	-6	1	-7	1.1	15
Cc1ccsc1C1C2=C(CC(C)(C)CC2=O)Nc2ncnn21 (stereo unspecified)	2	-41	15	36*	1.1	9
COc1ccc(C2C(C(=O)c3sc(C)nc3C)=C(O)C(=O)N2CCN(C)C)cc1 (stereo unspecified)	-2	-6	0	4	1	9
CCOC(=O)C1=C(C)N=c2s/c(=C\c3ccncc3)c(=O)n2C1c1ccc2c(c1)OCO2 (stereo unspecified)	-8	?	?	-14	2	35*
O=C(CSc1nnc2scc(-c3ccccc3)n12)Nc1nsc(-c2ccccc2)n1	-4	14	-9	4	0.92	8
COc1ccc(C2C=C(c3ccc(Br)s3)Nc3ncnn32)cc1OC (stereo unspecified)	-8	?	?	-9	3.3*	4
COc1ccc(S(=O)(=O)NC(C)C(=O)Nc2cccc(C(C)=O)c2)cc1 (stereo unspecified)	47*	-17	-2	11	1.1	3
Cc1ccc(NC(=O)N2CCCN(Cc3ccc(F)cc3)C2)cc1C	18	-1	1	6	1.1	39*
CCOC(=O)N1CCN(c2c(NCCCN(CC)Cc3ccccc3)c(=O)c2=O)CC1	-4	-23	4	5	1	7
CCN1C(=O)c2ccccc2S(=O)c2ccc(C(=O)NCCCN3CCCC3=O)cc21 (stereo unspecified)	-1	-1	7	-4	1	4
Cc1ccccc1-n1c(=O)cc(N2CCC3(CC2)OCCO3)[nH]c1=O	6	-7	3	-3	1.1	4
Cc1nnc(N2C(=O)C(O)=C(C(=O)c3ccco3)C2c2ccc(F)cc2)s1 (stereo unspecified)	1	0	-9	2	1	8
CCOC(=O)Cn1c(=O)oc2cc(S(=O)(=O)NCCc3ccc(OCC)c(OCC)c3)ccc21	-5	?	?	-8	1.3	9
CCOc1ccc(C2CC(c3ccc(F)cc3)n3ncnc3N2)cc1 (stereo unspecified)	13	-7	-1	18	0.9	10
CCN(CC)CCNC(=O)c1nn(-c2ccc(C)cc2)c(=O)c2c1c1ccccc1n2C	-15	11	-12	1	1.1	36*
CCOC(=O)CSc1nc2ccccc2n2cnnc12	-49	?	?	?	7.3*	10
CSc1ccc(C2NC(=O)c3c(sc4c3CCN(C)C4)N2)cc1 (stereo unspecified)	-4	?	?	-3	4.7*	13
SMILES	FPRL1 binder	VLA-4 antagonist	VLA-4 agonist	FPR ligand	Autofluor Jurkat	LNCaP diff act
COc1ccc(-n2c(Cc3cccn3C)nnc2SCC(=O)Nc2ccc3c(c2)OCO3)cc1	2	6	3	6	0.98	0
Cc1cc(NC(=O)c2noc3c2CCc2ccccc2-3)n(-c2ccccc2)n1	13	7	7	2	1	35*
CSc1ccc(C2C(C#N)=C(N)Oc3c2ccc(=O)c2c(C)oc(C)c32)cc1 (stereo unspecified)	-9	?	?	-27	?	33*
O=C(CCn1c(=S)[nH]c2cc3c(cc2c1=O)OCO3)NCCN1CCCC1	0	-19	11	-5	0.97	1
O=C(c1ccco1)N1CCN(/C(=N/S(=O)(=O)c2cccs2)c2ccccc2Cl)CC1	0	-11	-4	2	1	7
COc1ccccc1-c1c(C)oc2cc(OC(=O)c3ccco3)ccc2c1=O	-1	.	.	68*	.	.
Cc1cc(C)n(CCc2nc3c4ccccc4n(CC(=O)Nc4ccc(Cl)cc4F)c(=O)n3n2)n1	-7	-25	-6	5	1.1	12
CCC(SC1=Nc2ccccc2C2=NC(CC(C)C)C(=O)N12)C(=O)Nc1ccc2c(c1)OCO2 (stereo unspecified)	14	?	?	58*	1.1	6
O=C(C1=C(O)C(=O)N(Cc2ccccc2)C1c1ccncc1)c1ccco1 (stereo unspecified)	2	-10	6	32*	1.1	4
CCN(CC)c1ccc(C=N/C(C#N)=C(\N)C#N)cc1	68*	?	?	4	5.9*	19
Cn1c2ccccc2c2c(C(=O)O)cn(C3CCCC3)c(=O)c21	-4	51*	-21	16	1.1	16
CCOC(=O)N1CCC(Nc2nc3ccccc3n3cnnc23)CC1	-4	6	0	-3	0.99	8
CSc1nncn1/N=C/c1cc(Cl)ccc1F	-6	-3	-4	-3	1.2	4
COc1cccc(C2/C(=C(/O)c3ccncc3)C(=O)C(=O)N2CCCN2CCOCC2)c1OC (stereo unspecified)	6	.	.	-11	.	.
COc1cccc2c1C(=O)c1c(O)c3c(c(O)c1C2=O)C[C@@](O)(C(C)=O)C[C@@H]3O[C@H]1C[C@H](N)[C@H](O)[C@H](C)O1	32*	?	?	-15	?	13
CCOc1cc2[nH]c(=O)n(CCCCCC(=O)NCc3ccco3)c(=O)c2cc1OCC	.	52*	-13	.	1	.
Cc1cc(N2CCN(C(=O)c3ccco3)CC2)n2nc(C)nc2n1	-2	?	?	-7	0.99	3
CC(C)(C)NC(=O)NC(=O)COc1ccccc1C#N	-2	?	?	5	4*	11
CN1CCN(c2ccccc2NS(=O)(=O)c2ccc3c(c2)CCN3C(=O)C2CCC2)CC1	-4	15	-5	1	1.1	46*
CC(C)=CC(=O)OCC(=O)NC(=O)NC(C)(C)C	8	-16	4	-1	1.1	11
COCCCN1C(=O)C(=O)/C(=C(/O)c2ccccc2)C1c1ccc2c(c1)OCO2 (stereo unspecified)	0	.	.	54*	.	.
CN1CCc2c(sc3c2C(=O)NC(c2ccc(-c4cccc(Cl)c4)o2)N3)C1 (stereo unspecified)	-24	0	?	-18	9.9*	5
CCOc1cc(NC(=O)c2ccco2)c(OCC)cc1NC(=O)CCc1ccc(OC)cc1	1	-19	-4	33*	1.1	14
